One assay concerns LXRa homodimer (NR concentration 270 nM). The assay can be described thus: PBM binding z-score (relative to random genomic background probes); higher = stronger binding; sequences stand for … in GC…GCGATTGACAGCGTAGAATGAAGG
Put shortly: (§1)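 Ligand-free nuclear receptor dimers were applied to custom Agilent 4×180K protein-binding microarrays whose double-stranded probes carried direct-repeat seeds, single-nucleotide variants, half-site ablations and random human genomic background sequences in 34-nt variable regions. Incubation lasted 1 h. Binding z-scores were computed against the random background probes from regression-normalized fluorescence.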
AGTCGAAGTTCACTAGGTAACGTAAGATTCAGCT: the PBM binding z-score is 0.29.

Consider GCTAGTTGGTCCGTAAAAGGTCACACACCGGTCG, for which the PBM binding z-score stood at 3.93.

With CGAACTAGGTCAGAACAGGACAGTGAAGGATGAT, the PBM binding z-score was -0.0376.

With CGAAATAGGTCAGAACAGGACAGTGAAGGATGAT, the PBM binding z-score turned out to be 0.564.

In the case of TAGCCTAGGTCATTCTGGGGCCAGTATAGAAAGC, the PBM binding z-score came out at 0.795.

As for ATACCAAGGTGATCGTGACGTCGTTGATACTAAC, the PBM binding z-score stood at 0.147.

CGTCCAAGGTCAAGGTTAGTGAAAGAGACTCGAA returned a PBM binding z-score of 0.37.

TCGAGTAGGTTAGTCGGGGGATTCAGCCAACATA: the PBM binding z-score was -0.00348.

The sequence GCTCGGAGGGCAAGGTCAGAGCTTTGTCCGTAGA showed a PBM binding z-score of -0.485.

As to CCGAGTAGGTTATGGGGCATTCATGCAACGGTGA, the PBM binding z-score was -0.0106.

ACTAGCAGTCCAAGGGTCACTCAAGATTAGTCCG displayed a PBM binding z-score of 0.313.

Sequence ATCGAAAGGTCCTGAGGTGAGTATACAGAAAGGC returned a PBM binding z-score of -0.698.

AGTCAAAGTTCACTTGGTAACGTAAGATTCAGCT returned a PBM binding z-score of 3.34.

For TCTAGCACGCCAGAGGGTCACTCAAGAGGTACGG, the PBM binding z-score was -0.323.

In turn, CCAACTAGGTCAAGGTCAAAGTCGGTTTGTGCCA yielded a PBM binding z-score of 4.61.

For TCAGACAGGTGAAGGTAACACAGGTACGCAGTCG, the PBM binding z-score worked out at 0.113.

In turn, TTACCAAGGTGAGCTGAGGTCGTCGATCCAACTC gave a PBM binding z-score of -0.506.

As to TCATATAGGTAAATGCTAGGTGAGAGTCCGATCT, the PBM binding z-score was -0.251.

As for TCTTGTAGATTAAAGGTTAAGAAAGCCGAAGCCT, the PBM binding z-score came to 0.568.

As to TCAGACAGGTGCAGGTAACTCAGGTACGCAGTCG, the PBM binding z-score is -0.304.

As for CGTCAAAGTTCAACTAAAGTAACGTAAAGCACGC, the PBM binding z-score stood at 3.94.

The sequence AATACAGGGTCACTAGGCCAGACTAGGTACGAAT came in with a PBM binding z-score of 0.88.

On to TTACCATGGTGAGCTGAGGTCGTTGATCCAACTC, for which the PBM binding z-score is -0.568.

In turn, CAGCCTAGGTCAGGGCCAGTAAAGGAGGAACGTT came in with a PBM binding z-score of -0.563.

In turn, TCTTGTAGATCAATAGAGTTTAAGAAAGTGCGCT displayed a PBM binding z-score of 0.0611.

The sequence TCGAGGAGGTTACCAATGGGGCATTCAGCTTTCT displayed a PBM binding z-score of -0.21.

For the sequence CGTCCAAGGTCAGAGATGTCAGTGAATGCCGAGT, the PBM binding z-score came out at 0.142.

CACACTAGGTCACGAAAGGTCAAAGTCGAATGAC came in with a PBM binding z-score of 9.12.

Sequence GATACAGGGTCAGCTAGAGGCAAGAGTATGGAAA came in with a PBM binding z-score of -0.297.

Turning to CGAACTAGGTCACAACAGGACAGTGAAGGATGAT, the PBM binding z-score stood at 0.422.

As for ATATGTAGGTTTAGGGTCATTCAGGTTGGTTCGC, the PBM binding z-score worked out at 1.71.

As for CCGACTGGGGCAAGGTTAGCATAACGCACAGCCA, the PBM binding z-score is -0.322.

Regarding CGTCCAAGGTCATCGGAGGTCAGTGAAGACAGAT, the PBM binding z-score was found to be 5.77.

TCTCGGAGGACACGAAAGGTCAGAGTTCGACATC gave a PBM binding z-score of 4.17.

CCTACTGGCCCACGAAAGGTCATTGATTCAGTGA: the PBM binding z-score was determined as 5.66.

On to TCATATAGGTAAAGGCGAAAGTCGAACGATATGA, for which the PBM binding z-score was -0.495.

Sequence CAAACTAGGTCAGAGAGGTCAAAGTCCGTGCGTA gave a PBM binding z-score of 6.8.

Take TAGCCTAGGTCAGATCGGGCCAGTATCCGCTATA: the PBM binding z-score is -0.375.

With CTCGAAAGGCCGGTTGAGGTGAGTATACGGATAA, the PBM binding z-score is -0.91.

A further assay relates to LXRb:RXRa (NR concentration 270 nM, RXRa partner concentration 90 nM). Described as above. Put shortly: as §1
Sequence AGTCGAAGTTCACTAGGTAACGTAAGATTCAGCT showed a PBM binding z-score of 1.03.

GCTAGTTGGTCCGTAAAAGGTCACACACCGGTCG displayed a PBM binding z-score of 3.92.

Sequence CGAACTAGGTCAGAACAGGACAGTGAAGGATGAT had a PBM binding z-score of 0.189.

CGAAATAGGTCAGAACAGGACAGTGAAGGATGAT showed a PBM binding z-score of 1.63.

For the sequence TAGCCTAGGTCATTCTGGGGCCAGTATAGAAAGC, the PBM binding z-score stood at 2.94.

In the case of ATACCAAGGTGATCGTGACGTCGTTGATACTAAC, the PBM binding z-score was found to be 0.547.

Sequence CGTCCAAGGTCAAGGTTAGTGAAAGAGACTCGAA yielded a PBM binding z-score of 3.88.

In the case of TCGAGTAGGTTAGTCGGGGGATTCAGCCAACATA, the PBM binding z-score worked out at 2.06.

Regarding GCTCGGAGGGCAAGGTCAGAGCTTTGTCCGTAGA, the PBM binding z-score stood at 1.26.

As for CCGAGTAGGTTATGGGGCATTCATGCAACGGTGA, the PBM binding z-score turned out to be 0.797.

Regarding ACTAGCAGTCCAAGGGTCACTCAAGATTAGTCCG, the PBM binding z-score is 2.87.

The sequence ATCGAAAGGTCCTGAGGTGAGTATACAGAAAGGC registered a PBM binding z-score of 0.248.

On to AGTCAAAGTTCACTTGGTAACGTAAGATTCAGCT, for which the PBM binding z-score is 3.4.

As for TCTAGCACGCCAGAGGGTCACTCAAGAGGTACGG, the PBM binding z-score is 0.821.

CCAACTAGGTCAAGGTCAAAGTCGGTTTGTGCCA came in with a PBM binding z-score of 4.73.

TCAGACAGGTGAAGGTAACACAGGTACGCAGTCG displayed a PBM binding z-score of 1.01.

For the sequence TTACCAAGGTGAGCTGAGGTCGTCGATCCAACTC, the PBM binding z-score is 0.696.

In turn, TCATATAGGTAAATGCTAGGTGAGAGTCCGATCT registered a PBM binding z-score of 0.0109.

In turn, TCTTGTAGATTAAAGGTTAAGAAAGCCGAAGCCT registered a PBM binding z-score of 1.82.

Regarding TCAGACAGGTGCAGGTAACTCAGGTACGCAGTCG, the PBM binding z-score turned out to be 0.192.

The sequence CGTCAAAGTTCAACTAAAGTAACGTAAAGCACGC had a PBM binding z-score of 4.14.

AATACAGGGTCACTAGGCCAGACTAGGTACGAAT returned a PBM binding z-score of 3.8.

Consider TTACCATGGTGAGCTGAGGTCGTTGATCCAACTC, for which the PBM binding z-score is 0.111.

CAGCCTAGGTCAGGGCCAGTAAAGGAGGAACGTT had a PBM binding z-score of 0.471.

For the sequence TCTTGTAGATCAATAGAGTTTAAGAAAGTGCGCT, the PBM binding z-score was 0.0999.

Take TCGAGGAGGTTACCAATGGGGCATTCAGCTTTCT: the PBM binding z-score turned out to be 2.47.

In turn, CGTCCAAGGTCAGAGATGTCAGTGAATGCCGAGT yielded a PBM binding z-score of 1.82.

In turn, CACACTAGGTCACGAAAGGTCAAAGTCGAATGAC registered a PBM binding z-score of 7.76.

Turning to GATACAGGGTCAGCTAGAGGCAAGAGTATGGAAA, the PBM binding z-score came to 2.33.

CGAACTAGGTCACAACAGGACAGTGAAGGATGAT registered a PBM binding z-score of 2.17.

With ATATGTAGGTTTAGGGTCATTCAGGTTGGTTCGC, the PBM binding z-score was determined as 3.97.

The sequence CCGACTGGGGCAAGGTTAGCATAACGCACAGCCA had a PBM binding z-score of -0.208.

Consider CGTCCAAGGTCATCGGAGGTCAGTGAAGACAGAT, for which the PBM binding z-score is 6.23.

Take TCTCGGAGGACACGAAAGGTCAGAGTTCGACATC: the PBM binding z-score turned out to be 3.5.

With CCTACTGGCCCACGAAAGGTCATTGATTCAGTGA, the PBM binding z-score came to 4.39.

TCATATAGGTAAAGGCGAAAGTCGAACGATATGA returned a PBM binding z-score of 0.229.

Sequence CAAACTAGGTCAGAGAGGTCAAAGTCCGTGCGTA yielded a PBM binding z-score of 5.36.

In the case of TAGCCTAGGTCAGATCGGGCCAGTATCCGCTATA, the PBM binding z-score amounted to 0.765.

CTCGAAAGGCCGGTTGAGGTGAGTATACGGATAA showed a PBM binding z-score of -0.654.
